Among the data in PubChem BioAssay AID651650 (Sanford-Burnham Center for Chemical Genomics, 2012) are inhibition values, retold here.

In general, inhibition refers to the relative decrease from the control value, in per cent.

The assay deals with Neuropilin-1 (Homo sapiens) (UniProt O14786). Nature of the assay: NRP-1 b1b2 CendR peptide binding inhibitors, dose response, biochemical, FP and AlphaScreen panel (AID 651650). The settings on record: NRP-1 b1b2 / RPARPAR peptide binding, FP or AlphaScreen; run 1, at 100 µM (top of the series). (In general: Alpha assays give light when donor and acceptor beads are brought close together.)
Sequence of Neuropilin-1 (Homo sapiens) (O14786 whole entry, looked up): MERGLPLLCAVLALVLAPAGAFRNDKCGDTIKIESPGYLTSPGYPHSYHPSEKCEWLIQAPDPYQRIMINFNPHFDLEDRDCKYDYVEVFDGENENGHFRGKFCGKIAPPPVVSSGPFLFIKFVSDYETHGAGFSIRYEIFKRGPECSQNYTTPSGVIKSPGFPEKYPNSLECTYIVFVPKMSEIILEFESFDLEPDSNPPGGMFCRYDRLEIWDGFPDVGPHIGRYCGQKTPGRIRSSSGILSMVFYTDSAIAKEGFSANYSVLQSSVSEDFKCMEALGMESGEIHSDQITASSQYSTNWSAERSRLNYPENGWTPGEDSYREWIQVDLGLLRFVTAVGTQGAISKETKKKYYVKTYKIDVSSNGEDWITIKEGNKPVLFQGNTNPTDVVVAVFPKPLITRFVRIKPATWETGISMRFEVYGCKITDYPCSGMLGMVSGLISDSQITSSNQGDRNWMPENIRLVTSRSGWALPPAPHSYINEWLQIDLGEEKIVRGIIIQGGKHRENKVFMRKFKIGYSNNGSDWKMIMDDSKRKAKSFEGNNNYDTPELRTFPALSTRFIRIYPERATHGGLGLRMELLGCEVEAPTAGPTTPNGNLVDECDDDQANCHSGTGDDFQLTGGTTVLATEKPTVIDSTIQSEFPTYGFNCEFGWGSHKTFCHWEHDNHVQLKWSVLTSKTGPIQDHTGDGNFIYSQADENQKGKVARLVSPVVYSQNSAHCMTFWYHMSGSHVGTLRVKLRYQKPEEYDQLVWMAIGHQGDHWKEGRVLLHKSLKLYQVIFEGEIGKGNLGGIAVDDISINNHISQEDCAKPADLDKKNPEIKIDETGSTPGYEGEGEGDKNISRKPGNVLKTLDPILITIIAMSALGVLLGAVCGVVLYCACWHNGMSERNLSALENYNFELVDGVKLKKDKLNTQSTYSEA
Take `Cn1c(=O)c2c(ncn2CC(COCc2ccccc2)OCc2ccccc2)n(C)c1=O` (stereo unspecified): the inhibition amounted to 54.8%.

Regarding `FC(F)(F)c1cc(C(F)(F)F)c2ccc(Oc3ccccc3)nc2n1`, the inhibition amounted to 22.5%.

As for `Cc1ccc(NC=C(S(=O)(=O)c2ccccc2)S(=O)(=O)c2ccccc2)cc1`, the inhibition is -22.8%.

With `Cc1ccc(Cn2c(C(C)Nc3nc(-c4ccc(Cl)c([N+](=O)[O-])c4)cs3)nc3cc(C(F)(F)F)ccc32)cc1` (stereo unspecified), the inhibition came out at 41.6%.

For the compound `CCC1CCCCN1CCCNC(=O)C1CCCN(S(=O)(=O)N2CC(C)CC(C)C2)C1` (stereo unspecified), the inhibition worked out at 60.7%.

As for `O=c1ccsn1Cc1ccccc1`, the inhibition turned out to be 11.6%.

For the compound `CN(C)/C=C/c1c([N+](=O)[O-])c2ccc(O)cc2n1-c1ccccc1`, the inhibition stood at 39.4%.

For `CNC(=O)NC(=O)C(C)OC(=O)c1c(C)noc1C` (stereo unspecified), the inhibition is 49.1%.

Turning to `COc1cc(CN2C[C@@H](CO)O[C@@H](n3cnc4c(N5CCN(c6ccccc6)CC5)ncnc43)C2)cc(OC)c1OC`, the inhibition was found to be 52.8%.

As to `C=C1C[C@@]23CCC4[C@@](C)(CCC[C@@]4(C)C(=O)O)C2CC[C@]1(O)C3` (stereo partly specified), the inhibition is 63.6%.

With `O=C(c1ccc(-c2cccc(C(F)(F)F)c2)o1)N1CCCC(C(F)(F)F)C1` (stereo unspecified), the inhibition was found to be 3.1%.

For `CC(=O)Nc1ccccc1OCC(=O)N(Cc1ccccc1)C(C)C`, the inhibition stood at 18.2%.

As to `COc1ccc2c(c1)N(C)/C(=C1/SC(=NCc3ccccc3)N(c3ccccc3)C1=O)S2`, the inhibition turned out to be 36.5%.

For the compound `COc1ccc(Cn2c3ccc(OC)cc3c3nc4ccccc4nc32)cc1`, the inhibition was found to be 78.8%.

For the compound `Cc1ccc(OCC(=O)Nc2ccc(C)c(S(=O)(=O)N3CCCCCC3)c2)c([N+](=O)[O-])n1`, the inhibition was 44.6%.

On to `C[C@@H]1CC=C[C@H]2[C@H]1C(=O)N(Cc1ccccc1)[C@H]2c1ccc(/C=C/c2ccccc2)cc1F`, for which the inhibition was found to be 48.3%.
